In PubChem BioAssay:
For some assays here: Entries with a potency or affinity are not part of this list. Calls of active or inactive are those of the source. Unless noted, no rule for the calls is given here.

How the values were obtained:
[1] = antimalarial activity against Dd2 strain (AID 2302;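 active = growth inhibition above 50% at the single 2 µM test dose, taken to imply half-maximal potency below 2 µM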;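 also: 0% = DMSO untreated growth and 100% = chloroquine plus artemisinin killed control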); conditions: P. falciparum Dd2 in RBCs, LDH growth readout, 72 h; at 2 µM; hits give high values
[2] = human hepatoma cell viability loss – ATP luminescence, cytotoxicity control for P. falciparum antimalarial project, primary screen (AID 2303;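 active = inhibition above 50%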;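 also: 0% = DMSO wells and 100% = digitonin-killed cells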); conditions: HepG2 viability, 24-48 h, at 10 µM, hits give high values
[3] = target: L-lactate dehydrogenase (Plasmodium falciparum (isolate CDC / Honduras)) (UniProt Q27743); assay: PfLDH activity inhibition – cell lysate, 3D7 strain, counter-screen for P. falciparum growth inhibition project (AID 2304);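 also: 0% = vehicle and 100% = reference inhibitor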; conditions: P. falciparum 3D7 crude extract, LDH APAD/NBT absorbance; at 2 µM; hits give high values
[4] = inhibition of 3D7 malaria parasite growth – strain 3D7 (AID 2306);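 also: 0% = DMSO wells and 100% = chloroquine plus artemisinin control wells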; conditions: P. falciparum 3D7 erythrocytic growth, LDH absorbance, 72 h; at 2 µM; hits give high values
[5] = target: Calcium-dependent protein kinase 1 (Plasmodium falciparum (isolate 3D7)) (UniProt P62344); assay: PfCDPK1 kinase inhibitors, biochemical, TCAMS library (AID 1159585; cut-off not given, nearly all actives have IC50 up to about 0.98 µM;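 also: inhibitors leave more ATP so luminescence rises with inhibition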); conditions: recombinant PfCDPK1, Kinase-Glo ATP depletion luminescence
[6] = target: Plasmodium falciparum protein kinase 6 (PK6, PF3D7_1337100) (UniProt Q8IDW1); assay: PfPK6 kinase inhibitors, biochemical, TCAMS library (AID 1159586); conditions: recombinant PfPK6, Kinase-Glo ATP depletion luminescence
[7] = target: Protein kinase 7 (PK7), Plasmodium falciparum 3D7 (PF3D7_0213400) (UniProt Q7YTF7); assay: inhibition of Plasmodium PK7 catalytic activity – biochemical, TCAMS antimalarial set, Kinase-Glo luminescence (AID 1159587); conditions: recombinant PfPK7, Kinase-Glo ATP depletion luminescence
[8] = target: Calcium-dependent protein kinase 4 (Plasmodium falciparum (isolate 3D7)) (UniProt Q8IBS5); assay: PfCDPK4 kinase inhibitors, biochemical, TCAMS library (AID 1159588; cut-off not given, nearly all actives have IC50 up to about 0.91 µM); conditions: recombinant PfCDPK4, Kinase-Glo ATP depletion luminescence
Sequence of Calcium-dependent protein kinase 4 (Plasmodium falciparum (isolate 3D7)) (Q8IBS5 whole entry, looked up): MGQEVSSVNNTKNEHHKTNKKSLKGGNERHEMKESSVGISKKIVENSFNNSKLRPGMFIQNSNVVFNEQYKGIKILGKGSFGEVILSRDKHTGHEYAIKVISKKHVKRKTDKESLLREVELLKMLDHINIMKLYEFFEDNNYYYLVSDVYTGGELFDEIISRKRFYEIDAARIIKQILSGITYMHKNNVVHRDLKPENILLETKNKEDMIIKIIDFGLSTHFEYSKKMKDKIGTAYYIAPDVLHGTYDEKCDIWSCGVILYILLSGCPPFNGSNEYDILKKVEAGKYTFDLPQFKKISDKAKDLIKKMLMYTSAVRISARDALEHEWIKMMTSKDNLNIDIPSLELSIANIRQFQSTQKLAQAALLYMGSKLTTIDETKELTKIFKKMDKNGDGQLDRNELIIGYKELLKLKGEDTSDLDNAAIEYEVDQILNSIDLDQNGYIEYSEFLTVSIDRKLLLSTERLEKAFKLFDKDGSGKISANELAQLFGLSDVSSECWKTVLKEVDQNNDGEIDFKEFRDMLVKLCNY

Sequence of Protein kinase 7 (PK7), Plasmodium falciparum 3D7 (PF3D7_0213400) (Q7YTF7 1-343): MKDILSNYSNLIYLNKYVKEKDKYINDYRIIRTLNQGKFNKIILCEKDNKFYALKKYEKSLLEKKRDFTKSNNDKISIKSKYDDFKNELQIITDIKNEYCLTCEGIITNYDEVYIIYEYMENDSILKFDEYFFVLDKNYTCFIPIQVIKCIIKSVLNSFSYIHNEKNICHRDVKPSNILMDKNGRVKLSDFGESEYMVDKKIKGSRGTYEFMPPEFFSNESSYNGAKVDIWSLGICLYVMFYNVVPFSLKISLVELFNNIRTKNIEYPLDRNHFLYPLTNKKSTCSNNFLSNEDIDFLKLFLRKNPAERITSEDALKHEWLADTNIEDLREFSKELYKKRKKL
Sequence of Plasmodium falciparum protein kinase 6 (PK6, PF3D7_1337100) (Q8IDW1 1-305): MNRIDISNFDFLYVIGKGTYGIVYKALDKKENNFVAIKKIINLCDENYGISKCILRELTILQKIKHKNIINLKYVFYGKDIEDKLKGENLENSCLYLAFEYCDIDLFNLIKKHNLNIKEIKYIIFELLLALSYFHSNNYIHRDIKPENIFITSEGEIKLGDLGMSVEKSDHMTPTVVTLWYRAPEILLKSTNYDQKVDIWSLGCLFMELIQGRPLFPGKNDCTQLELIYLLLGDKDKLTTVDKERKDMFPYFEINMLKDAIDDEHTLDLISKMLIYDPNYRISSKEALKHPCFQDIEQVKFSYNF
Sequence of Calcium-dependent protein kinase 1 (Plasmodium falciparum (isolate 3D7)) (P62344 whole entry, looked up): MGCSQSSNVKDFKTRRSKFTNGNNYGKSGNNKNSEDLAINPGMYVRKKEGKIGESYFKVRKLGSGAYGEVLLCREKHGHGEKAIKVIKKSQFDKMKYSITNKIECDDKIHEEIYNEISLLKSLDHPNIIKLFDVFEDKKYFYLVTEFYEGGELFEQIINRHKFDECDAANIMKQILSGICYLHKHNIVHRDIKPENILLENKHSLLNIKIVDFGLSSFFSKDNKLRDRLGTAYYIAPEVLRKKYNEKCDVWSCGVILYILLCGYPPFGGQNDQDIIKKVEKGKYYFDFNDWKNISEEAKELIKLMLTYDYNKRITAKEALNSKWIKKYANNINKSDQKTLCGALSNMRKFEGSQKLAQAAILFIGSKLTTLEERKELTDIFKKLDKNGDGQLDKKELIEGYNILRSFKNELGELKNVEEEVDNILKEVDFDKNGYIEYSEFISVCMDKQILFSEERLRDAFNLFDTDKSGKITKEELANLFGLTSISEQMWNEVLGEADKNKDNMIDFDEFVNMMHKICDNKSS
Sequence of L-lactate dehydrogenase (Plasmodium falciparum (isolate CDC / Honduras)) (Q27743 whole entry, looked up): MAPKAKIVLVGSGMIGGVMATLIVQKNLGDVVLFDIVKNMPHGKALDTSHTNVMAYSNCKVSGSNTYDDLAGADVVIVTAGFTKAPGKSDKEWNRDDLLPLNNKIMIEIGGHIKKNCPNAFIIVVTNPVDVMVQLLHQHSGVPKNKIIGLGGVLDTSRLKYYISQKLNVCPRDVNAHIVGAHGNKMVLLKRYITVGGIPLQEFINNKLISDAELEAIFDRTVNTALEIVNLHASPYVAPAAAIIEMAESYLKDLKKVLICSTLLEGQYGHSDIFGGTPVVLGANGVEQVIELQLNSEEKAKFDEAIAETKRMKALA

CCc1nc(N)nc(N)c1-c1ccc(C(C)C)cc1
active: growth inhibition [4] 92%
inactive: growth inhibition [1] -4% | inhibition [2] 3% | inhibition [3] 1% | outcome [5] | outcome [6] | outcome [7] | outcome [8]

O=S(=O)(NCCCN1CCOCC1)c1ccc2nccc(Nc3ccc(Oc4ccccc4)cc3)c2c1
active: growth inhibition [1] 92% | growth inhibition [4] 95%
inactive: inhibition [2] 1% | inhibition [3] -2% | outcome [5] | outcome [6] | outcome [7] | outcome [8]

CC(=O)c1sc(NC(=O)Nc2ccc(C)cc2C)nc1C
active: growth inhibition [1] 68% | growth inhibition [4] 96%
inactive: inhibition [2] 5% | inhibition [3] 0% | outcome [5] | outcome [6] | outcome [7] | outcome [8]

Cc1cc(NN=Cc2cccc(F)c2)c2cc(F)ccc2n1
active: growth inhibition [1] 99% | growth inhibition [4] 101%
inactive: inhibition [2] 7% | inhibition [3] -1% | outcome [5] | outcome [6] | outcome [7] | outcome [8]

CCCCc1cc(NCc2ccncc2)nc(Nc2cccc(OC)c2)n1
inactive: inhibition [2] 41% | inhibition [3] -5% | outcome [5] | outcome [6] | outcome [7] | outcome [8]
active: growth inhibition [1] 56% | growth inhibition [4] 101%

COc1ccc(NC(=O)c2ccc(Br)c(C)c2)cc1N1CCN(CCCCc2ccccc2)CC1
active: growth inhibition [4] 88%
inactive: growth inhibition [1] 17% | inhibition [2] 29% | inhibition [3] -1% | outcome [5] | outcome [6] | outcome [7] | outcome [8]

CN(C)CCCOc1c(C(C)(C)C)cc(-c2cc(C(C)(C)C)c(OCCCN(C)C)c(C(C)(C)C)c2)cc1C(C)(C)C
inactive: inhibition [2] 25% | inhibition [3] 0% | outcome [5] | outcome [6] | outcome [7] | outcome [8]
active: growth inhibition [1] 99% | growth inhibition [4] 100%

CC(=O)Nc1ncc(C(=O)Nc2cccc(-c3ccc(-c4nc5ccc(C(F)(F)F)cc5[nH]4)cc3)c2)s1
inactive: inhibition [3] -4% | outcome [5] | outcome [6] | outcome [7] | outcome [8]
active: growth inhibition [1] 94% | inhibition [2] 83% | growth inhibition [4] 101%

CN1CCC(C(=O)N(Cc2ccc(-c3ccc(CNCCc4ccc(S(C)(=O)=O)cc4)cn3)cc2)C2Cc3ccccc3C2)CC1
active: growth inhibition [4] 98%
inactive: growth inhibition [1] 49% | inhibition [2] 21% | inhibition [3] -2% | outcome [5] | outcome [6] | outcome [7] | outcome [8]

CN1CCN(Cc2ccc(-c3ccc4c(Nc5ccc(Oc6ccccn6)cc5)ccnc4c3)o2)CC1
active: growth inhibition [1] 99% | growth inhibition [4] 101%
inactive: inhibition [2] 13% | inhibition [3] -3% | outcome [5] | outcome [6] | outcome [7] | outcome [8]

COc1cc(OC)cc(C(=O)Nc2cccc(-c3cn4ccc(C)cc4n3)c2)c1
inactive: growth inhibition [1] 45% | inhibition [2] 4% | inhibition [3] 0% | outcome [5] | outcome [6] | outcome [7] | outcome [8]
active: growth inhibition [4] 86%

CN(C)CCOc1cc(NC(=O)Nc2cccc3c(-c4ccncc4)cccc23)ccc1I
inactive: growth inhibition [1] 28% | inhibition [2] 20% | inhibition [3] 0% | outcome [5] | outcome [6] | outcome [7] | outcome [8]
active: growth inhibition [4] 100%

CN1CCC(C(=O)N(Cc2ccc(-c3ccc(CNCCc4ccccc4)cn3)cc2)C2CCN(Cc3ccccc3)CC2)CC1
active: growth inhibition [1] 99% | growth inhibition [4] 100%
inactive: inhibition [2] 24% | inhibition [3] -6% | outcome [5] | outcome [6] | outcome [7] | outcome [8]

Cc1cc(OCC(=O)Nc2ccc(-c3nc4ccccc4[nH]3)cc2)cc(C)c1Cl
inactive: growth inhibition [1] 0% | inhibition [2] 5% | inhibition [3] -1% | outcome [5] | outcome [6] | outcome [7] | outcome [8]
active: growth inhibition [4] 99%

CC1(C)N=C(N)N=C(N)N1OCc1cc(Cl)c(CON2C(N)=NC(N)=NC2(C)C)cc1Cl
active: growth inhibition [1] 77% | growth inhibition [4] 94%
inactive: inhibition [2] 21% | inhibition [3] 3% | outcome [5] | outcome [6] | outcome [7] | outcome [8]

CCCc1cc(OC)c(C[C@@H]2c3cc(O)c(Cl)cc3CCN2C)cc1OC
inactive: inhibition [2] 3% | inhibition [3] 8% | outcome [5] | outcome [6] | outcome [7] | outcome [8]
active: growth inhibition [1] 98% | growth inhibition [4] 98%

Cc1cccc2[nH]c(-c3cccc(-c4cccc(NC(=O)Nc5ccc(Cl)c(Cl)c5)c4)c3)nc12
active: growth inhibition [1] 96% | growth inhibition [4] 101%
inactive: inhibition [2] 24% | inhibition [3] 1% | outcome [5] | outcome [6] | outcome [7] | outcome [8]

COc1ccc(OC)c(NC(=O)C2c3ccccc3C(=O)N(CC(C)C)C2c2cccs2)c1 (stereo unspecified)
inactive: inhibition [2] 9% | inhibition [3] -5% | outcome [5] | outcome [6] | outcome [7] | outcome [8]
active: growth inhibition [1] 66% | growth inhibition [4] 100%

O=C(NCCCCN1CCC(c2c[nH]c3ccccc23)CC1)c1ccc(-c2ccc(C(F)(F)F)cc2)cc1
active: growth inhibition [4] 98%
inactive: growth inhibition [1] 22% | inhibition [2] 34% | inhibition [3] -1% | outcome [5] | outcome [6] | outcome [7] | outcome [8]

O=C(/C=C/c1ccc(Cl)c(Cl)c1)NCCCCCN1CCC(NC(=O)Nc2ccc(C(F)(F)F)cc2)C1 (stereo unspecified)
inactive: growth inhibition [1] 6% | inhibition [2] 11% | inhibition [3] -2% | outcome [5] | outcome [6] | outcome [7] | outcome [8]
active: growth inhibition [4] 100%

CC1CCCCC1N(C)C1CCN(CCCNC(=O)C=Cc2cccc(C(F)(F)F)c2)CC1 (stereo unspecified)
inactive: growth inhibition [1] 17% | inhibition [2] 47% | inhibition [3] -2% | outcome [5] | outcome [6] | outcome [7] | outcome [8]
active: growth inhibition [4] 100%

COCCN(C)CCCOc1cc2c(cc1OC)ncn2-c1cc(OCc2ccccc2C(F)(F)F)c(C(N)=O)s1
active: growth inhibition [4] 98%
inactive: growth inhibition [1] 49% | inhibition [2] 24% | inhibition [3] 2% | outcome [5] | outcome [6] | outcome [7] | outcome [8]

CCOc1cc(O)c(-c2nc(N)ncc2-c2ccc3c(c2)OCCO3)cc1CC
inactive: inhibition [2] -5% | inhibition [3] -1% | outcome [5] | outcome [6] | outcome [7] | outcome [8]
active: growth inhibition [1] 68% | growth inhibition [4] 99%

COc1ccc2nccc(NN=Cc3ccncc3)c2c1
active: growth inhibition [1] 95% | growth inhibition [4] 99%
inactive: inhibition [2] 4% | inhibition [3] -3% | outcome [5] | outcome [6] | outcome [7] | outcome [8]

Cc1cccc2[nH]c(-c3ccc(-c4ccc(CNCc5cccc(N)c5)cc4)s3)nc12
inactive: inhibition [2] 10% | inhibition [3] -2% | outcome [5] | outcome [6] | outcome [7] | outcome [8]
active: growth inhibition [1] 78% | growth inhibition [4] 102%

O=S(=O)(Nc1cc2c(cc1OCc1ccccc1)CCN(C1CCC1)CC2)c1ccc(-c2ccc(Cl)cc2)cc1
inactive: growth inhibition [1] 12% | inhibition [2] 18% | inhibition [3] 0% | outcome [5] | outcome [6] | outcome [7] | outcome [8]
active: growth inhibition [4] 92%

CCCCCCCNCCNc1cc(C)nc2ccccc12
active: growth inhibition [1] 99% | inhibition [2] 58% | growth inhibition [4] 100%
inactive: inhibition [3] -4% | outcome [5] | outcome [6] | outcome [7] | outcome [8]

CN1CCC(NCc2ccc(-c3ccc(S(=O)(=O)NCc4ccccc4)s3)cc2)CC1
inactive: inhibition [3] -3% | outcome [5] | outcome [6] | outcome [7] | outcome [8]
active: growth inhibition [1] 95% | inhibition [2] 77% | growth inhibition [4] 99%

Cc1cccc2[nH]c(-c3cccc(-c4ccc(CNCc5cnn(-c6ccccc6)n5)cc4)c3)nc12
active: growth inhibition [1] 66% | growth inhibition [4] 102%
inactive: inhibition [2] 20% | inhibition [3] -4% | outcome [5] | outcome [6] | outcome [7] | outcome [8]

Fc1cccc2sc(Nc3nc(-c4ccccn4)cs3)nc12
inactive: inhibition [2] 30% | inhibition [3] 6% | outcome [5] | outcome [6] | outcome [7] | outcome [8]
active: growth inhibition [1] 97% | growth inhibition [4] 95%

CCCCNCc1ccc(-c2nc(CN(CCCn3ccnc3)C(=O)N[C@@H]3C[C@H]3c3ccccc3)cs2)cc1
inactive: growth inhibition [1] 34% | inhibition [2] 21% | inhibition [3] 3% | outcome [5] | outcome [6] | outcome [7] | outcome [8]
active: growth inhibition [4] 100%

Cc1ccc(NC(=O)Nc2ccc(S(=O)(=O)c3ccc(NC(=O)Nc4ccc(C)c(Cl)c4)cc3)cc2)cc1Cl
active: growth inhibition [4] 99%
inactive: growth inhibition [1] 42% | inhibition [2] 49% | inhibition [3] 4% | outcome [5] | outcome [6] | outcome [7] | outcome [8]

CC(C)(C)COc1ccc2c(N)n[nH]c2c1
inactive: growth inhibition [1] 8% | inhibition [2] 31% | inhibition [3] 4% | outcome [5] | outcome [6] | outcome [7] | outcome [8]
active: growth inhibition [4] 90%

Cc1ccc(CCNCC(O)c2cccc(C(F)(F)F)c2)cc1 (stereo unspecified)
active: growth inhibition [1] 83% | growth inhibition [4] 94%
inactive: inhibition [2] -3% | inhibition [3] 0% | outcome [5] | outcome [6] | outcome [7] | outcome [8]

O=[N+]([O-])c1cc(C=NNc2nc3nonc3nc2Nc2ccc(F)cc2)c(Cl)cc1Cl
inactive: growth inhibition [1] 13% | inhibition [2] 5% | inhibition [3] -4% | outcome [5] | outcome [6] | outcome [7] | outcome [8]
active: growth inhibition [4] 98%

CCCn1c(Sc2ccc(C#N)c([N+](=O)[O-])c2)nnc1-c1ccc(OC)cc1
active: growth inhibition [1] 95% | growth inhibition [4] 94%
inactive: inhibition [2] -6% | inhibition [3] -2% | outcome [5] | outcome [6] | outcome [7] | outcome [8]

CC(C)C(=O)n1ncc2c3c(N)nc(N)nc3ccc21
inactive: growth inhibition [1] 3% | inhibition [2] 0% | inhibition [3] -5% | outcome [5] | outcome [6] | outcome [7] | outcome [8]
active: growth inhibition [4] 87%
